PI5P4K alpha inh: qHTS for Inhibitors of phosphatidylinositol 5-phosphate 4-kinase (PI5P4K); Phosphatidylinositol 5-phosphate 4-kinase type-2 alpha (Homo sapiens), P48426; PI5P4Kalpha enzyme, ADP-Glo luminescence, 60 min; stronger effect = lower value; max response, %; hit rate 1.2% among 330,000; AID 652105, 2013; active means max response of -50% or lower; inconclusive means between -30% and -50%; inactive means -30% or higher; further: value at the top dose of about 77 µM
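Single end-point luminescence (ADP-Glo) quantified ADP from PI5P4Kalpha turnover; ATP 5 microM final, 1 h at RT, 0.1% CHAPS and 0.28 mM EGTA in HEPES pH 7.4.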
PGK inhibitor: qHTS Assay to Find Inhibitors of Phosphoglycerate Kinase; Phosphoglycerate kinase, glycosomal (Trypanosoma brucei brucei), P07378; PGK/GAPDH coupled, Kinase-Glo luminescence, 60 min; Potency, µM (highest dose often 57.5 µM), inactives show top-dose activity change, negative = inhibition, most hits filed as inhibitors; hit rate 0.043% among 380,000; active means well fitted inhibition curve with a large enough effect; inconclusive means small, poorly fitted or top-dose-only effect; inactive means no such curve, though single readings can be large or run the other way; further: potency means the concentration at half of the fitted maximal effect; nearly all actives have a fitted effect of over 60% in size
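Recombinant glycosomal PGK reaction used 1,3-bisphosphoglycerate generated in-well by GAPDH (100nM final) in 100mM TEA pH 7.6, 5mM MgCl2, 0.01% Tween-20. After 60 minutes at room temperature, ATP was read by Kinase-Glo Plus luminescence end-point.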
PI4K2A block: qHTS for small molecular inhibitors of PI4K2A | hit rate 0.13% among 420,000 | activity change, negative = inhibition, % at 76.9 µM | Phosphatidylinositol 4-kinase type 2-alpha (Homo sapiens), Q9BTU6 | purified PI4K2A, ADP-Glo luminescence, 1 h; stronger effect = lower value | AID 1346378, 2018; in the data active means activity change below about -50%; inconclusive means mostly about -30% to -49%;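 further: -100% = wells without enzyme as full effect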
Target sequence (Q9BTU6 whole entry, looked up): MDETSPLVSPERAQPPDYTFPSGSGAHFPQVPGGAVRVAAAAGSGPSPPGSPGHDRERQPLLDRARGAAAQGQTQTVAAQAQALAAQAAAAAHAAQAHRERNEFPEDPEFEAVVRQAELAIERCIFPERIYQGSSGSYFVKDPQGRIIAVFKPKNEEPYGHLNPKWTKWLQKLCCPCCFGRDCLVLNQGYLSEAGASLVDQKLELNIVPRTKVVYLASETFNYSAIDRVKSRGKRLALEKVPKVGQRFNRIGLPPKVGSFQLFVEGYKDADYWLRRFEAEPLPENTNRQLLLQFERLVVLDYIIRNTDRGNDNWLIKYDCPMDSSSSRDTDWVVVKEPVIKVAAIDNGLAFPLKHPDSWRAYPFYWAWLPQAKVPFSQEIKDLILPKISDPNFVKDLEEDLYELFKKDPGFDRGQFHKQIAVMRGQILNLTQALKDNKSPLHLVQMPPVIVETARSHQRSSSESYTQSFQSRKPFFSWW
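ADP-Glo luminescence measured ADP generated by PI4K2A enzyme (4 ug/mL before mixing) with 1.2 mM PI substrate (pre-mix) and 300 microM ATP (pre-mix). Tris pH7.5 buffer with MgCl2, Triton X-100; 1 h reaction at ambient temperature.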
Pin1 inhibitor: qHTS Assay to Find Inhibitors of Pin1. Peptidyl-prolyl cis-trans isomerase NIMA-interacting 1 (Homo sapiens), Q13526. Pin1 FP peptide displacement, HiFluor488, 10 min. Potency, µM (highest dose often 115 µM), without a hit: top-dose activity, negative = inhibition, usual class: inhibitors. hit rate 0.009% among 390,000. AID 504891, 2011; active means well fitted inhibition curve with a large enough effect in the polarisation, with a control signal flat, not every such curve was filed as active; inconclusive means small, poorly fitted or top-dose-only effect, or effect the other way, or a change in a side signal; inactive means no such curve, though single readings can be large or run the other way; the % refers to the polarisation; further: potency means the concentration at half of the fitted maximal effect
Target sequence (Q13526 whole entry, looked up): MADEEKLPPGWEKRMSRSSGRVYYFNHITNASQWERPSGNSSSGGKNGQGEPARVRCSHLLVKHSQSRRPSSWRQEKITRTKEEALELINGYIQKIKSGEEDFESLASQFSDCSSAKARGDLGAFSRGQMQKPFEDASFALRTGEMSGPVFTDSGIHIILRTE
Starred values were filed as active, the others as inactive; i = inactive; u = inconclusive; x = no result given. The entries come from a sample that favours hits as a whole. Unless noted, on the % scale 0 is the no-effect control and ±100 the full control effect.

SMILES	PI5P4K alpha inh	PGK inhibitor	PI4K2A block	Pin1 inhibitor
CCc1ccc(-n2cccc2/C=C2/C(=N)N3C(=NC2=O)SN=C3S(C)(=O)=O)cc1	-61*	-12%	4	u
Cc1cc2c(s1)c1cnn(Cc3ccc(Br)cc3)c(=O)c1n2C	x	x	x	4%
O=C1CC(=O)N(Cc2cccs2)C(=O)N1	u	0%	-23	u
COC1=CC(=O)OC(c2ccco2)C1 (centres undefined)	5	-3%	1	-12%
N#C/C(C(=O)Nc1ccc(Cl)cc1)=C(/S)Nc1ccccc1	-87*	-5%	-2	-9%
CC(C)CN(C(=O)COC(=O)c1cc2c(s1)CCC2)C1CCS(=O)(=O)C1 (centres undefined)	-62*	u	-26	u
CCOc1ccc(-c2ccc(/C=C3/C(=N)N4C(C)=CSC4=NC3=O)o2)c([N+](=O)[O-])c1	-59*	0%	-27	u
COc1ccc(-c2nn(-c3ccccc3)cc2/C=C2/SC(=S)N(CCC(=O)O)C2=O)cc1	2	20µM*	4	u
COc1ccc(-c2nc3ccccc3c(=O)n2Cc2ccccc2)cc1OCc1ccc(NC(C)=O)cc1	x	x	x	13%
CCCc1cc2c(OC(=O)CC)c(-c3ccc(C(=O)OCC)o3)c(=O)oc2cc1OC	-65*	-4%	-4	0%
Cc1cc(C)c(/C=C/c2onc(C)c2S(=O)(=O)N2CCC(C(=O)NCc3ccco3)CC2)c(C)c1	x	10%	0	5%
Cc1c(P(=S)(c2ccccc2)c2ccccc2)c2ccccc2n1C/C=C/c1ccccc1	x	x	x	1%
O=C(NNc1nc(-c2ccc(F)cc2)cs1)c1ccccc1	-53*	-2%	7	4%
Cc1cc(-c2csc(NCc3ccccc3)n2)c(C)n1C	-55*	8%	u	u
N#Cc1c(N)nc(N)nc1Nc1ccc(Br)cc1	-52*	i	6	-3%
O=C1C2CCCCC2C(=O)N1c1cccc(OS(=O)(=O)c2ccccc2)c1 (centres undefined)	-1	-4%	-1	1%
CS(=O)(=O)Nc1ccc(-c2ccc(/C=C3\SC(N)=NC3=O)o2)cc1	-65*	-12%	-4	u
CNc1nc2cc([N+](=O)[O-])c([N+](=O)[O-])cc2nc1NC	-1	-7%	-7	2%
CCOCCCNC(=O)/C(C#N)=C/c1cc(OC)c(O)c([N+](=O)[O-])c1	-64*	0%	-7	-5%
COc1ccccc1/C=C1\SC(=S)N(CCC(=O)Nc2ccc(C(=O)O)c(O)c2)C1=O	u	-3%	-6	x
Cc1ccc(S(=O)(=O)/N=C2/C=C(Sc3ncn[nH]3)C(=O)c3ccccc32)cc1	-100*	u	-70*	x
Cc1cc(C)c(C)c(S(=O)(=O)N2CCN(S(=O)(=O)c3ccc4c(c3)OCCO4)CC2)c1C	x	x	x	1%
COCCCNC(=O)CSc1ccsc1[N+](=O)[O-]	-20	4%	3	u
O=C(N/N=C\C=C\c1ccco1)c1cc(-c2ccc3ccccc3c2)n[nH]1	-68*	x	u	u
Cc1c(C=Nc2ccc(S(=O)(=O)N(C)C)cc2)c(O)[nH]c(=O)c1C#N	-90*	i	-1	u
SMILES	PI5P4K alpha inh	PGK inhibitor	PI4K2A block	Pin1 inhibitor
CCOc1ccc(OCC(=O)Nc2nccs2)cc1	u	u	-86*	1%
COc1ccc(C(=O)Nc2ccc(S(=O)(=O)N3CCc4ccccc43)cc2)cc1	-9	-5%	1	20%
O=C(NCc1c(F)cccc1F)C1CCCN(c2ncccn2)C1 (centres undefined)	x	x	1	x
CC1COCC(C)N1C1=C(Cl)C(=O)c2ccccc2C1=O (centres undefined)	-70*	3%	-16	2%
Oc1[nH]c2ccc(Br)cc2c1N=NC(=S)N1CCOCC1	-54*	4%	16	u
O=C(NN1CCCCC1)NN1CCCCC1	-2	x	0	x
O=Cc1cc(N=Nc2ccccc2Cl)ccc1O	u	-16%	-9	-4%
Cc1cccc(C)c1NC(=O)C(c1ccc(-c2ccccc2)cc1)n1c(=O)c(-c2ccco2)nc2ccccc21 (centres undefined)	-99*	x	-12	x
CCOC(=O)C1=C(C)N(C[C@@H]2CC[C@@H](Cc3ccc(-c4ccccc4)cc3)O2)C(=O)NC1c1ccc(C(F)(F)F)cc1 (some centres undefined)	2	-3%	1	5%
COc1cccc(CNC(=O)c2c(C)oc3ncnc(N4CCOCC4)c23)c1	x	-8%	-4	-3%
COC(=O)CN1C(=O)[C@H]2[C@@H](c3ccc(C)o3)N3C(=O)CN(Cc4ccc(-c5ccccc5)cc4)C(=O)[C@@]3(C)[C@H]2C1=O	-62*	-3%	3	3%
O=c1cc2oc3cc(O)c(O)cc3c(-c3ccccc3[N+](=O)[O-])c-2cc1O	-61*	u	u	44%
COc1cc(/C=C2/SC(=S)NC2=O)ccc1OS(=O)(=O)c1ccc(C)cc1	-85*	-12%	-3	u
NNc1cc([N+](=O)[O-])cc2c1C(=O)N(Cc1ccccc1)S2=O (centres undefined)	-66*	-8%	-8	u
COc1cccc(NC(=O)C2CCC(CNS(=O)(=O)c3csc(C(N)=O)c3)CC2)c1 (centres undefined)	x	i	-66*	-3%
O=S1(=O)N=C(OCc2ccccc2)c2ccccc21	x	x	x	-1%
O=c1nccc(N/N=C/c2ccccc2O)[nH]1	-24	-29%	-53*	u
CCc1nnc(NS(=O)(=O)c2ccc(NS(=O)(=O)c3ccccc3[N+](=O)[O-])cc2)s1	-19	-4%	-3	u
O=C(NC(=S)Nn1cnnc1)c1ccc(F)cc1Cl	-54*	i	0	-9%
Nc1c(N2CCCC2)cc(Cl)c2nonc12	x	-21%	-66*	u
Cc1cc(NCCCCCCCNc2cc(C)nc3cc([N+](=O)[O-])ccc23)c2ccc([N+](=O)[O-])cc2n1	-61*	i	4	u
CCn1c(=O)n(-c2ccc(C)c(F)c2)c(=O)c2sc3ccccc3c21	x	i	2	0%
CCCCN(CCCC)C(C(N)=O)c1ccc(OC)cc1 (centres undefined)	x	x	-5	x
O=C(N/N=C/C=C\c1ccco1)c1ccccn1	-55*	-24%	-10	x
COc1ccc(C2Nc3ccccc3C(=O)N2Cc2cccc3ccccc23)cc1COc1ccc(NC(C)=O)cc1 (centres undefined)	x	x	x	32%
Cc1cccc(N2CCN(C(=O)Cn3sc4nc(C)cc(C)c4c3=O)CC2C)c1 (centres undefined)	-55*	-8%	-4	17%
